Data reported in ChEMBL document CHEMBL1961873, “Compounds: GSK PKIS; Assays: Nanosyn kinase panel” (2012).

Experiments:
[1] = target: Tyrosine-protein kinase CSK (Homo sapiens) (UniProt P41240); conditions: at 1 µM;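 also: each value is an averaged inhibition reading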
[2] = target: T1, Discoidin domain-containing receptor 2 (Homo sapiens) (UniProt Q16832); conditions: at 0.1 µM
T1 sequence (whole entry): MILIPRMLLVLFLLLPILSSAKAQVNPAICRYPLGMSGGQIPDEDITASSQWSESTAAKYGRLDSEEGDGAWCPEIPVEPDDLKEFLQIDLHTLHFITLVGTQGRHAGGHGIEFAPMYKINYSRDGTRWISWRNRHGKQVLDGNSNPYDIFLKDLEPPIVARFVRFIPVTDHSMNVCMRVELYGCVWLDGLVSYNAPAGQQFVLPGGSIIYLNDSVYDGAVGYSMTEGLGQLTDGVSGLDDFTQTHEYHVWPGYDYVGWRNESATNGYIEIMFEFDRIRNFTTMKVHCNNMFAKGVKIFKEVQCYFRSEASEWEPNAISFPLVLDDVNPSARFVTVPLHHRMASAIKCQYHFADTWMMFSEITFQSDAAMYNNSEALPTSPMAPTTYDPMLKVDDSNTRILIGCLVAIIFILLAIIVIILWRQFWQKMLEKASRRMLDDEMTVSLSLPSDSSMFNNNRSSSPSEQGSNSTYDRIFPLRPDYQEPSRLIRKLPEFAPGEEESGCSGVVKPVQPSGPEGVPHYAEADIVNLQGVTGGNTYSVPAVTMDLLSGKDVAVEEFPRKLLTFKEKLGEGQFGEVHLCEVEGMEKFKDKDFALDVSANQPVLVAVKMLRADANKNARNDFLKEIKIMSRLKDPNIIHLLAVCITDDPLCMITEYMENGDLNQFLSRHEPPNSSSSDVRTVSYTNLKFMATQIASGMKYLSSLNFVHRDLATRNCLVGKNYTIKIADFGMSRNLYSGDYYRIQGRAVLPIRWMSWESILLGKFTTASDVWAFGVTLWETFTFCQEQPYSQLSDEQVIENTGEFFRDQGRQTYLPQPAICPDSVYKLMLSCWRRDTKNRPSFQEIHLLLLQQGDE

[3] = target: T1, Discoidin domain-containing receptor 2 (Homo sapiens); conditions: at 1 µM
[4] = target: Epidermal growth factor receptor (Homo sapiens) (UniProt P00533); conditions: at 0.1 µM
[5] = target: Epidermal growth factor receptor (Homo sapiens) (UniProt P00533); conditions: at 1 µM
[6] = tested on: Epidermal growth factor receptor (Homo sapiens), P00533 [L858R]; conditions: at 0.1 µM
[7] = tested on: Epidermal growth factor receptor (Homo sapiens), P00533 [L858R]; conditions: at 1 µM
[8] = tested on: Epidermal growth factor receptor (Homo sapiens), P00533 [L861Q]; conditions: at 0.1 µM
[9] = tested on: Epidermal growth factor receptor (Homo sapiens), P00533 [L861Q]; conditions: at 1 µM
[10] = tested on: Epidermal growth factor receptor (Homo sapiens), P00533 [T790M]; conditions: at 0.1 µM
Epidermal growth factor receptor (Homo sapiens), P00533 [T790M], sequence (P00533 whole entry T790M): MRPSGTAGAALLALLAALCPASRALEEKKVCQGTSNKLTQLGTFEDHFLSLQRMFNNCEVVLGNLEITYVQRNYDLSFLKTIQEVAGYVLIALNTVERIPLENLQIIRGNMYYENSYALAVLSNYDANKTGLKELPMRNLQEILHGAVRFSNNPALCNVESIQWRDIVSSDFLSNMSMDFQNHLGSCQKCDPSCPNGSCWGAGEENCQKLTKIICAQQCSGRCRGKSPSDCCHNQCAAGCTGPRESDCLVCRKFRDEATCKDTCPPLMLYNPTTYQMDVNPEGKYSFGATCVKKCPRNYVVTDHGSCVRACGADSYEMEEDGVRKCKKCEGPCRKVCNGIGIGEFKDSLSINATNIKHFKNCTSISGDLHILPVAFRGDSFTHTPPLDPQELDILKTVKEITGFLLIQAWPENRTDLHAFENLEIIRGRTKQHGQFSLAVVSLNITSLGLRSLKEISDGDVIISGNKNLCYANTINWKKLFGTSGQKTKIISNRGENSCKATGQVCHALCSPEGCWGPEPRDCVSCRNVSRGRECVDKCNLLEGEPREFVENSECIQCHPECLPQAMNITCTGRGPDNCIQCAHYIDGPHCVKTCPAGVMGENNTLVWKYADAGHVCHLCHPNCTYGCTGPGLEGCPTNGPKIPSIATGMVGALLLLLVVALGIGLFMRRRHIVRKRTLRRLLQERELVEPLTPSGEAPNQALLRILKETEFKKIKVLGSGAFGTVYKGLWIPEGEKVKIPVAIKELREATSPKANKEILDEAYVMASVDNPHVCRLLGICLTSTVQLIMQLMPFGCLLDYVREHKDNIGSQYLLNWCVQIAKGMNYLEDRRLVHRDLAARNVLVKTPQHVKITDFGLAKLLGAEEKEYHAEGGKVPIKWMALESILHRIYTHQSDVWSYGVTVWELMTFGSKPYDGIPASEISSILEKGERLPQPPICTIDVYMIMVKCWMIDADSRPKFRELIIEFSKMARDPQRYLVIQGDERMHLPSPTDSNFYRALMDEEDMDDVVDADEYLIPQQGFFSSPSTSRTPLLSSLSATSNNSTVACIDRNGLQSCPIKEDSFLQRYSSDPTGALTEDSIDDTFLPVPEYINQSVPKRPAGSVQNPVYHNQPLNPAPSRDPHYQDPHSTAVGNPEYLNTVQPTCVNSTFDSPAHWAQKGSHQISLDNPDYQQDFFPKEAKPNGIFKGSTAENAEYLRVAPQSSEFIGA

[11] = tested on: Epidermal growth factor receptor (Homo sapiens), P00533 [T790M]; conditions: at 1 µM
[12] = tested on: Epidermal growth factor receptor (Homo sapiens), P00533 [L858R,T790M]; conditions: at 0.1 µM
Epidermal growth factor receptor (Homo sapiens), P00533 [L858R,T790M], sequence (P00533 whole entry T790M/L858R, looked up): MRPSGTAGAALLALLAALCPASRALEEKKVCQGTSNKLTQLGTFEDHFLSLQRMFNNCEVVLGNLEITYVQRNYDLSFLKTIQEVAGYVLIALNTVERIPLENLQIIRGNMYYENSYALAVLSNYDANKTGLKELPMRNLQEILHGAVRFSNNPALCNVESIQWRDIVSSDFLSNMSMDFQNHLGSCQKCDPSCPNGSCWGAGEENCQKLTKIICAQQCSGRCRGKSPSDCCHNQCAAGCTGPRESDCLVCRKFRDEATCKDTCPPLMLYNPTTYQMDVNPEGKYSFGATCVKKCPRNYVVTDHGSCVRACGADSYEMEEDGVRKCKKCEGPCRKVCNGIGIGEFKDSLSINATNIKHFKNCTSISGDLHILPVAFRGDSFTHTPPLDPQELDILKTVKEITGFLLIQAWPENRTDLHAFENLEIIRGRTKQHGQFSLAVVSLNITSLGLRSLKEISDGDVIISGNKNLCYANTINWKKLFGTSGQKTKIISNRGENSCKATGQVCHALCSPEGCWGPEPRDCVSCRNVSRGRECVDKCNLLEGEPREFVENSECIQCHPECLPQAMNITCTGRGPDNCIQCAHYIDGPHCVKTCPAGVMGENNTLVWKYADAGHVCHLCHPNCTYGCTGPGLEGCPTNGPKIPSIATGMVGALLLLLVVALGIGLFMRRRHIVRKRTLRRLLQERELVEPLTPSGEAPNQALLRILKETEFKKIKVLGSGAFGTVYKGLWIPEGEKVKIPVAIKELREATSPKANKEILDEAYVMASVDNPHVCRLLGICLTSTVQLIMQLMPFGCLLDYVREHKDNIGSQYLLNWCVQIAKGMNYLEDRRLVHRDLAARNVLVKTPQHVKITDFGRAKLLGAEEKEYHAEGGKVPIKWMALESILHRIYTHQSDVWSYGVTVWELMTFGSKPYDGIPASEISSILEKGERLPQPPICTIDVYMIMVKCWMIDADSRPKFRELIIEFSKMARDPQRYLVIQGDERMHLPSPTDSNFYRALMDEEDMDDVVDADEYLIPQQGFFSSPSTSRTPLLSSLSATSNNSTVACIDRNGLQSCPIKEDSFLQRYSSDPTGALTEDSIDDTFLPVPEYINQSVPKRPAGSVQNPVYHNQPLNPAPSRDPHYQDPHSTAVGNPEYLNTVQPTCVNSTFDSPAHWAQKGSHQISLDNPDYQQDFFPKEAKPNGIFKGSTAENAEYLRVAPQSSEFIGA

[13] = tested on: Epidermal growth factor receptor (Homo sapiens), P00533 [L858R,T790M]; conditions: at 1 µM
[14] = target: Ephrin type-A receptor 2 (Homo sapiens) (UniProt P29317); conditions: at 0.1 µM
Ephrin type-A receptor 2 (Homo sapiens), sequence (P29317 whole entry): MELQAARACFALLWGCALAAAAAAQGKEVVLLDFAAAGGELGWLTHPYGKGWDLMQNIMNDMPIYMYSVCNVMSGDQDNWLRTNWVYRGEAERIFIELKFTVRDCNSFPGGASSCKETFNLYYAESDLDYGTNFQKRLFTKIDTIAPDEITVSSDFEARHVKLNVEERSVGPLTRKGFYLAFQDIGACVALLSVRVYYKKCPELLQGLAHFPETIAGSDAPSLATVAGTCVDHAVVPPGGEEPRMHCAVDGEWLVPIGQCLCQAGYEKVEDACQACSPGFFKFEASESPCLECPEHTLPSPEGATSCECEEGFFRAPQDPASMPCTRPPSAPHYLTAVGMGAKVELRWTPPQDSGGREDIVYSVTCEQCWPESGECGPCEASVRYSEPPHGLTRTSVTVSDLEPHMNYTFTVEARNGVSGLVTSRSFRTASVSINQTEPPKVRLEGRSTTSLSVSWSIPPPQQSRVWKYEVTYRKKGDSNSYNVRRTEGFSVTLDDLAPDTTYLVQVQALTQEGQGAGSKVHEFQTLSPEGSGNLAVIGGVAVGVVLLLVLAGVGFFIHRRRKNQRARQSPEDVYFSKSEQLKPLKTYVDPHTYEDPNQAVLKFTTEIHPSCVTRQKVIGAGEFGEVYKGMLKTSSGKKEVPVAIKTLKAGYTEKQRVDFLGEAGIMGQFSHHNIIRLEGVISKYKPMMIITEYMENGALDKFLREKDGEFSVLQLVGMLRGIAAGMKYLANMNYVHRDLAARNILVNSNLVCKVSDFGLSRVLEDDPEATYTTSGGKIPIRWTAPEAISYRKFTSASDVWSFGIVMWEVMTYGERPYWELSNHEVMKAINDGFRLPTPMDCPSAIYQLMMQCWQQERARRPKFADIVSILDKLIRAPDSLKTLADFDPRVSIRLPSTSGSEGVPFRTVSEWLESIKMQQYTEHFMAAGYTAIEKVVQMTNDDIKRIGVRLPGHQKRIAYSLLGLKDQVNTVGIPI

[15] = target: Ephrin type-A receptor 2 (Homo sapiens) (UniProt P29317); conditions: at 1 µM
[16] = target: T2, Ephrin type-A receptor 3 (Homo sapiens) (UniProt P29320); conditions: at 0.1 µM
T2 sequence (whole entry): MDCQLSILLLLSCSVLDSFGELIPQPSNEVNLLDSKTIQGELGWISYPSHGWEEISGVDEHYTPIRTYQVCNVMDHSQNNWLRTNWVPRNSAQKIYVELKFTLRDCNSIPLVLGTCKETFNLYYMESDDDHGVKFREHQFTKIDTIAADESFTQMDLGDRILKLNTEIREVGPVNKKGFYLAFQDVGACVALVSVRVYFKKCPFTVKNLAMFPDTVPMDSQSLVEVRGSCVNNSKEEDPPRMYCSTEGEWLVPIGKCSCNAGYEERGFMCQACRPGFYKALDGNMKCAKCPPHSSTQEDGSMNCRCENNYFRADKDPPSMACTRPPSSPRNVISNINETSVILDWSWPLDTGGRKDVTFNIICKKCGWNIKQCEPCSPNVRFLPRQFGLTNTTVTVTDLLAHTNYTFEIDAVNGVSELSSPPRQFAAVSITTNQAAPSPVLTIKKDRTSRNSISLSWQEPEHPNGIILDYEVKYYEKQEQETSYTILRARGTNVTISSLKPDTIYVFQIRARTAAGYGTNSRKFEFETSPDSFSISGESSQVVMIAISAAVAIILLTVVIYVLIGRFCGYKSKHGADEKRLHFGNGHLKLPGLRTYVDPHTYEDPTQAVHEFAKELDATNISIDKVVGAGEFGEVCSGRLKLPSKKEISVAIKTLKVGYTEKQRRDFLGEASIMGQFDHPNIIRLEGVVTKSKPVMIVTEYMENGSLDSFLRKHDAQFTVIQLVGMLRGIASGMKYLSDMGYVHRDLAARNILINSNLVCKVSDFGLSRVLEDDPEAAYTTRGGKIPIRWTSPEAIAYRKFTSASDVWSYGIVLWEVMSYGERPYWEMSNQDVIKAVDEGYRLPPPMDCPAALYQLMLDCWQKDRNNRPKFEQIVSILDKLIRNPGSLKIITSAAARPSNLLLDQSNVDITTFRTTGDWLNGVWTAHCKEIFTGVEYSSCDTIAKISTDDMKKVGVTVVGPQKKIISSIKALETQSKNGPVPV

[17] = target: T2, Ephrin type-A receptor 3 (Homo sapiens); conditions: at 1 µM
[18] = target: Ephrin type-A receptor 4 (Homo sapiens) (UniProt P54764); conditions: at 0.1 µM
Ephrin type-A receptor 4 (Homo sapiens), sequence (P54764 whole entry): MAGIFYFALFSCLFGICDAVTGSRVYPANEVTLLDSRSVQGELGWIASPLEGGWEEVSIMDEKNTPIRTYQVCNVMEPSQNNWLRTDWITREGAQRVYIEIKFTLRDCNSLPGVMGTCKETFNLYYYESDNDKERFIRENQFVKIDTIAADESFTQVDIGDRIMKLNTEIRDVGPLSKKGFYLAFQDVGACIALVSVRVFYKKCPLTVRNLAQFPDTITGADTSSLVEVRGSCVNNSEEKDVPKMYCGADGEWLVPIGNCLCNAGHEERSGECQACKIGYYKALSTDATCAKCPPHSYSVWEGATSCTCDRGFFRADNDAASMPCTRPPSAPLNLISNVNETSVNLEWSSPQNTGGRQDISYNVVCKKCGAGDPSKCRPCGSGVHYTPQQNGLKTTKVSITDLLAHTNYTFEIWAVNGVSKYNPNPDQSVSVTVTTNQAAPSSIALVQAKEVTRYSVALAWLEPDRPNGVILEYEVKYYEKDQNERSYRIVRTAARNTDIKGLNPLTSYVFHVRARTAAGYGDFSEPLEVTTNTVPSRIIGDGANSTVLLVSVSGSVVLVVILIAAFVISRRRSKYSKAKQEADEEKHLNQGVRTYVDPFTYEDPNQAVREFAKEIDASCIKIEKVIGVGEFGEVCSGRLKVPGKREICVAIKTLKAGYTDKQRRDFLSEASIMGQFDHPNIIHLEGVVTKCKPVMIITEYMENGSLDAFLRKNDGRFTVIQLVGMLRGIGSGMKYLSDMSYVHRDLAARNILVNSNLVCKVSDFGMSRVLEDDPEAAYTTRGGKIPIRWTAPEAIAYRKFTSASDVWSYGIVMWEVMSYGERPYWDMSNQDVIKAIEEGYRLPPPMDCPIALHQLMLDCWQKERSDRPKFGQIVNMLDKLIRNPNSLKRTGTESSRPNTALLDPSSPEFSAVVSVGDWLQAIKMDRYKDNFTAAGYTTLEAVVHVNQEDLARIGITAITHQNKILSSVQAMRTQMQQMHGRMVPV

[19] = target: Ephrin type-A receptor 4 (Homo sapiens) (UniProt P54764); conditions: at 1 µM
[20] = target: T3, Ephrin type-B receptor 2 (Homo sapiens) (UniProt P29323); conditions: at 0.1 µM;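 also: reported as mean inhibition of EPHB2, from the GSK PKIS dataset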
T3 sequence (whole entry): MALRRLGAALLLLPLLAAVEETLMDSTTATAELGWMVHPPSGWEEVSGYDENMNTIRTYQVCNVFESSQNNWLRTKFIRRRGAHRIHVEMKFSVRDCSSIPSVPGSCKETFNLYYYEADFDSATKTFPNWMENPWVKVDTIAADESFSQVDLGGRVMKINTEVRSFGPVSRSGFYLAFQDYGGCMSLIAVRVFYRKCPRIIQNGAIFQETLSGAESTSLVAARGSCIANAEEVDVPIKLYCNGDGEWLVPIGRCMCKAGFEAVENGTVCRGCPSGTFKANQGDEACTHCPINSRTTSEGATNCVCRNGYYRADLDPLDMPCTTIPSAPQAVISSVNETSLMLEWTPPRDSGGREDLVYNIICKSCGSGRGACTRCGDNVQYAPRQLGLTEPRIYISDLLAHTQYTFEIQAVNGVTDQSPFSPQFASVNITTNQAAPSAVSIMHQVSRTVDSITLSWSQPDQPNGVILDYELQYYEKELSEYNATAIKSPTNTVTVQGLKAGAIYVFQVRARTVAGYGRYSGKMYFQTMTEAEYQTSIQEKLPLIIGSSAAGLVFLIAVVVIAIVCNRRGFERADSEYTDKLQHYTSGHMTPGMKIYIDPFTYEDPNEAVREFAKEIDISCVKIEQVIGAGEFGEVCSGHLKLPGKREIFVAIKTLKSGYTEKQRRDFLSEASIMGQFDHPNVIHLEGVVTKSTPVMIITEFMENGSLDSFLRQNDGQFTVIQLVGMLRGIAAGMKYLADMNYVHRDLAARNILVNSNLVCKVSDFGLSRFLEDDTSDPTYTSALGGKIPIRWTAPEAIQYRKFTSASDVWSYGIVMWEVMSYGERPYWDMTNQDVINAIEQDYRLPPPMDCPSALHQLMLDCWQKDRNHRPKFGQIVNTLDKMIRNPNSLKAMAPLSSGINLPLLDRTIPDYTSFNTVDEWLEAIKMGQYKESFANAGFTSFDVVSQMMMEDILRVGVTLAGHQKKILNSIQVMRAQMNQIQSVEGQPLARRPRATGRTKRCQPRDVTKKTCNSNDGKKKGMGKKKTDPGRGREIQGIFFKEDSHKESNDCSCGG

Tyrosine-protein kinase CSK (Homo sapiens), sequence (P41240 2-450 limits assumed): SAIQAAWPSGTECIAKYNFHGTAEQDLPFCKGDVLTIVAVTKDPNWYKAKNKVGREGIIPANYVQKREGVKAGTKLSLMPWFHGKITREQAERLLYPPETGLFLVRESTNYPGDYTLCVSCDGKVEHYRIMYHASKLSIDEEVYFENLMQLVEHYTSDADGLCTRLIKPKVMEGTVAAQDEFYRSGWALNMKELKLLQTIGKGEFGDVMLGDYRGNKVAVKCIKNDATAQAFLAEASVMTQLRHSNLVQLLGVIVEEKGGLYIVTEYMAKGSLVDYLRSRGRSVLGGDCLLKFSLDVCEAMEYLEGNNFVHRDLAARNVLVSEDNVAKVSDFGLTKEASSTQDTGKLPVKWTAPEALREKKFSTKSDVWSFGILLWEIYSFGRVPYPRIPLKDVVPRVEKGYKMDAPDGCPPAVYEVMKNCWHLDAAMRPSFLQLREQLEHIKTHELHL

Compound | inhibition [1] [%] | inhibition [2] [%] | inhibition [3] [%] | inhibition [4] [%] | inhibition [5] [%] | inhibition [6] [%] | inhibition [7] [%] | inhibition [8] [%] | inhibition [9] [%] | inhibition [10] [%] | inhibition [11] [%] | inhibition [12] [%] | inhibition [13] [%] | inhibition [14] [%] | inhibition [15] [%] | inhibition [16] [%] | inhibition [17] [%] | inhibition [18] [%] | inhibition [19] [%] | inhibition [20] [%]
Clc1ccc(CNc2nccc(-c3cnn4ncccc34)n2)cc1 | 2.58 | 1.86 | 4.61 | 0.75 | 3.24 | 3.13 | 5.2 | -1.04 | 0.71 | 0.11 | -0.46 | 0.01 | 3.09 | 1.88 | 1.02 | 2.21 | 3.84 | 5.02 | 13 | 7.93
COC(=O)Nc1nc2ccc(Sc3ccc(NC(=O)Nc4cc(C(F)(F)F)ccc4F)cc3)cc2[nH]1 | 7.52 | 56.3 | 83.5 | -0.94 | 2.67 | -0.44 | 2.71 | 2.04 | 0.54 | 0.63 | 0.47 | 4.21 | 1.97 | 25.8 | 89.6 | 9.91 | 34.5 | 49.5 | 81.6 | 43.4
Fc1ccc(-c2nc3n(c2-c2ccncc2)CCS3)cc1 | 4.61 | 2.36 | 4.83 | 0.92 | 3.39 | 5.61 | 14.5 | 2.5 | 1.57 | 1.65 | 0.86 | 1.02 | 1.42 | -3.82 | -3.6 | -0.22 | -0.79 | 6.24 | 3.74 | 3.72
CN(C)c1ccc2c(c1)/C(=C/Nc1ccc(S(N)(=O)=O)cc1)C(=O)N2 | 0.76 | 1.03 | 2.54 | 9.33 | 11.9 | 1.25 | 5.83 | 1.24 | 2.51 | 0.31 | 0.66 | 0.14 | 6.28 | -2.54 | -2.52 | 2.63 | 3.13 | -0.17 | 1.13 | 3.5
Fc1ccc(-c2ncn(C3CCNCC3)c2-c2ccnc(Oc3ccc4c(c3)OCO4)n2)cc1 | 6.08 | 6.32 | 7.88 | 5.59 | 13.1 | 4.4 | 18.7 | 3.06 | 10.2 | 2.39 | 6.05 | 1.3 | 7.04 | 3.08 | 2.37 | 3.63 | 10.3 | 11.3 | 15.4 | 10.6
COc1cc2ncn(-c3cc(OCc4ccccc4C(F)(F)F)c(C(C)=O)s3)c2cc1OC | 3.13 | 3.54 | 5.22 | -0.8 | 1.81 | -2.47 | 3.36 | 1.73 | 0.09 | 2.46 | 0.97 | -1.84 | 0.68 | 1.98 | 2.23 | 1.78 | 4.66 | 5.55 | 10.6 | 5.43
O=C(NCC1CC1)c1ccc(-c2cccc(C(=O)NC3CC3)c2)cc1 | -3.57 | 4.92 | 7.61 | 1.39 | 0.85 | 2.42 | -2.6 | -0.16 | -2.26 | 0.88 | -1.31 | -1.91 | 3.8 | 2.47 | 1.67 | 2.75 | 4.67 | 4.89 | -0.51 | 6.78
COc1ccc(C2=C(N3CCc4ccccc43)C(=O)NC2=O)cc1 | 9.3 | 1.75 | 1.87 | 1.18 | 3.59 | 7.35 | 7.13 | 4.49 | 6.05 | 3.62 | 2.96 | 1.12 | 2.08 | 2.52 | 0.56 | 7.52 | 5.91 | 10.6 | 12.4 | 11
NS(=O)(=O)c1ccc(N/N=C2\C(=O)Nc3ccc(-c4cnco4)cc32)cc1 | 4.17 | 1.59 | 2.15 | 9.52 | 12.9 | 2.54 | 6.44 | 2.45 | 4.95 | 0.19 | 1.56 | -2.11 | 5.42 | -5.84 | -4.92 | -2.34 | 0.23 | 5.13 | 10.8 | 6.73
COc1ccc(-c2ccc3c(NC(=O)C4CC4)n[nH]c3n2)cc1 | 4.87 | 0.86 | 0.84 | 0.14 | 0.71 | -1.64 | 3.91 | -0.19 | 2.45 | -0.2 | 4.06 | -0.83 | 5.32 | 0.96 | 0.05 | 2.4 | 3.41 | 6.38 | 10.4 | 1.78
NCc1ccc(-n2c(-c3nonc3N)nc3cnccc32)cc1 | 1.46 | 2.78 | 3.01 | 1.73 | 1.72 | 3.13 | 1.55 | 2.5 | 2.02 | 3.36 | 3.16 | 4.81 | 5.05 | 0.49 | 0.85 | 7 | 4.64 | 9.54 | 5.62 | 6.63
COc1cc(Nc2ncc3c(C)nc(-c4cccc(C(F)(F)F)c4)n3n2)cc(OC)c1OC | 12.9 | 0.31 | 0.73 | -0.06 | 0.98 | 4.13 | 4.89 | 2.74 | 8.43 | 1.49 | 5.56 | -1.07 | 5.23 | 4.32 | 17.5 | 6.02 | 10.7 | 22.4 | 56.1 | 17.1
CCC(=O)Nc1ccc(C)c(-c2ccc(C(=O)NCC3CC3)cc2)c1 | 4.34 | 1.85 | 2.57 | 6.56 | 6.12 | 2.49 | 5.47 | 3.28 | 4.44 | 0.82 | 2.33 | -0.94 | 3.59 | -1.79 | -2.2 | 1.95 | 4.02 | 6.75 | 8.5 | 6.82
